Screens (PubChem BioAssay)
The list is not random: actives were taken first. Their share in the collection is about 8%.
Pyk2 oligo antag = antagonists of human Pyk2 oligomerization | Q293 cells, Pyk2 FERM NanoBiT luminescence; hits give low values | z-score (the deposit names both 25 µM and 10 µM) | 99,000 compounds, 0.83% hits;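 active means Z-score of -3 or lower, scaled per plate to the spread of control and sample wells; inactive means z-score above -3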;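 further: negative z-score means lost luminescence so less FERM oligomerization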
Cav3 T inh = blocks human Cav3.2 T-type calcium channel | AID 449739 | Cav3.2-expressing cells, Fluo-4 calcium fluorescence FDSS; hits give low values | B-score at 10 µM | 100,000 compounds, 4% hits;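 active means single-dose well whose peak fluorescence ratio is a statistical outlier from its plate by either plate-standardised score or position-corrected B-score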
PostGolgi yeast = growth inhibition of a yeast mutant, post-Golgi transport screen | post-Golgi transport phenotypic cell assay | inhibition, % at 10 µM | 98,000 compounds, 0.9% hits;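 further: yeast cells grown in 1536-well plates; yeast grown about 18 h at 30C before absorbance read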
PostGolgi ctrl = yeast control strain growth, post-Golgi counter-screen. efflux-deficient yeast background strain, growth absorbance A615, 16 h. inhibition, % at 10 µM. 98,000 compounds, 5% hits
Each line names hits and unclear results; the compound was inactive in the other large screens. Unless noted, no stated cut-off is given here; in the data, active means inhibition above about 30%; inactive means the rest.

Cc1ccc(S(=O)(=O)N(CC(=O)N/N=C/c2cccc3c2OCCO3)c2ccccc2F)cc1	none
O=C(CN1C(=O)C2CC=CCC2C1=O)Nc1nnc(SCc2c(Cl)cccc2Cl)s1 (stereo not given)	none
NS(=O)(=O)c1ccc(NC(=O)CSc2nnc(Cc3cccs3)n2-c2ccccc2)cc1	PostGolgi ctrl 34
COc1ccc(C2CC(c3ccccc3)Nc3nc(NC(=O)c4cccs4)nn32)cc1 (stereo not given)	Pyk2 oligo antag -3.54
Cc1nnc(NC(=O)c2ccc(Br)cc2)s1	none
Fc1cccc(Cn2cc(C(=S)N3CCCCC3)c3ccccc32)c1	Cav3 T inh -4.9
C=C(C)C1Cc2c(C)nn(-c3cccc4ccccc34)c2C1 (stereo not given)	PostGolgi ctrl 40.4
O=C(c1ccco1)N(Cc1ccc([N+](=O)[O-])cc1)c1ccc(Br)cc1	Cav3 T inh -6.6, PostGolgi ctrl 45
CC(=O)N(C)/C=C1\Sc2ccccc2C1=O	PostGolgi ctrl 44 (no result: Cav3 T inh)
COC(CNc1cc(=O)oc2ccccc12)OC	none
COc1cccc(C(=O)NCCn2ccc3ccccc32)c1	PostGolgi ctrl 40 (no result: Pyk2 oligo antag)
O=C(Nc1cccc(Cn2cccn2)c1)c1cc2c(s1)CCCC2	none
Cn1c(=O)c2c(nc(NCc3ccc4c(c3)OCO4)n2Cc2ccccc2F)n(C)c1=O	none
COc1cc(OC)c(NC2c3ccccc3C(=O)N2c2cc(C)ccn2)cc1Cl (stereo not given)	PostGolgi ctrl 33 (no result: Pyk2 oligo antag)
CCOc1cccc(N(C(=O)Cc2cccs2)C(C(=O)NC2CCCCC2)c2cccn2C)c1 (stereo not given)	Cav3 T inh -4.1 (no result: PostGolgi yeast, PostGolgi ctrl)
Cc1c(Cl)c([N+](=O)[O-])nn1CC(=O)NC12CC3CC(CC(C3)C1)C2	Cav3 T inh -3.77
O=C(COC(=O)C1CC2C=CC1C2)Nc1ccc2c(c1)OC(F)(F)O2 (stereo not given)	Cav3 T inh -5.5
CCc1ccc(N(C(=O)Cc2cccs2)C(C(=O)NC2CCCCC2)c2cn(C)nc2C)cc1 (stereo not given)	none
CCOC(=O)c1c(C)oc2cc(Br)c(O)c(Br)c12	PostGolgi ctrl 52 (no result: Pyk2 oligo antag)
C1CCC(c2nn3c(-c4n[nH]c5c4CCC5)nnc3s2)CC1	none
Cc1cccc2c1NC(=O)C2(c1ccc(O)cc1)c1ccc(O)cc1	Cav3 T inh -5.15
CC1CC(OCC(O)CN2CCN(Cc3ccccc3)CC2)CC(C)(C)C1 (stereo not given)	PostGolgi yeast 83.3, PostGolgi ctrl 31.7
COc1cc(OC)cc(C(C(=O)NC2CCCCC2)N(C(=O)c2ccno2)c2ccccc2)c1 (stereo not given)	Pyk2 oligo antag -3.6 (no result: PostGolgi yeast, PostGolgi ctrl)
Oc1ccccc1-c1cc(-c2ccccc2)no1	PostGolgi ctrl 43
Cc1ccccc1/C(N)=N/OC(=O)/C=C/c1ccccc1	none
c1ccc(OCCn2c(-c3ccco3)nc3ccccc32)cc1	none
COC(=O)CCN(C(C)=O)c1ccc(N)cc1	PostGolgi ctrl 40
Cc1cc(-c2nnc3n2N=C(c2ccc(-c4ccccc4)cc2)CS3)n[nH]1	Pyk2 oligo antag -3.4
Nc1ccc(Sc2cnn(-c3ccccc3)c(=O)c2Cl)cc1	PostGolgi ctrl 40.0
CCCN(C(=S)Nc1ccccc1)C1CCS(=O)(=O)C1 (stereo not given)	none
COc1ccc(Cc2nc(C(=O)Nc3ccccc3)cs2)cc1	Cav3 T inh -3.8
CCC1(C)Cc2c(sc3c2c2ncnn2c2nnc(SCC(=O)NCc4ccco4)n32)CO1 (stereo not given)	Cav3 T inh 3.73
CN(C)S(=O)(=O)Oc1ccsc1C(=O)Nc1ccccc1Cl	none (no result: Cav3 T inh)
CC(C)C(=O)NC(c1ccco1)c1ccc2cccnc2c1O (stereo not given)	PostGolgi ctrl 32
CN1CCN(C2=C(Cl)C(=O)N(c3ccc(Cl)cc3)C2=O)CC1	PostGolgi ctrl 31
Cc1ccccc1NC(=O)N1CCCC(c2nc(-c3ccc(C(C)C)cc3)no2)C1 (stereo not given)	Cav3 T inh -4.2
CC(CCc1ccccc1)NC(=O)/C=C/c1ccccc1 (stereo not given)	PostGolgi ctrl 40
COc1ccc(CNC(=O)c2csc(Cc3ccc(OC)cc3)n2)cc1	Cav3 T inh -7.9
COc1cc(OC)cc(C(=O)N2c3ccc(F)cc3CCC2C)c1 (stereo not given)	Cav3 T inh -4.6, PostGolgi ctrl 32
COc1ccc(C(c2nnnn2Cc2cccs2)N2CCN(c3ccccc3F)CC2)cc1OC (stereo not given)	Pyk2 oligo antag -3.6
COC1CCCCC1Nc1cc(C)cc(C)c1 (stereo not given)	none
O=C(NC1CCCC1)C(c1ccccc1)N(C(=O)c1ccno1)c1ccccc1 (stereo not given)	none (no result: PostGolgi yeast, PostGolgi ctrl)
CCCCCCc1nnc(N)s1	none
CCOC(=O)c1nn(-c2ccccc2)c(-c2ccccc2)c1C(=O)c1ccccc1	Pyk2 oligo antag -3.5
Cc1ccc(C(=O)Nc2ccccc2-c2ccccc2)o1	PostGolgi ctrl 35
c1cn2c(NC3CCCC3)c(-c3ccc(N4CCOCC4)cc3)nc2cn1	none (no result: Pyk2 oligo antag)
Cc1onc(-c2ccccc2)c1-c1ccc(S(N)(=O)=O)cc1	none (no result: Pyk2 oligo antag, PostGolgi yeast, PostGolgi ctrl)
Clc1ccc(Nc2ccc(-n3ccnc3)nn2)cc1Cl	PostGolgi ctrl 34
Cc1ccc(C(=O)Nc2ccccc2C(=O)NC(C(=O)O)C(C)C)cc1 (stereo not given)	none (no result: PostGolgi yeast, PostGolgi ctrl)
O=C(CN1C(=O)NC2(CCCCCC2)C1=O)Nc1ccc(S(=O)(=O)N2CCOCC2)cc1	none
Cc1ccccc1-c1cc(-c2ccccc2O)on1	none
CCc1sc(C(=O)Nc2cc(Cl)ccc2N2CCCCC2)cc1C	PostGolgi yeast 64, PostGolgi ctrl 41
CCCC12CN3CC(CCC)(CN(C1)C3C(O)C(O)C(O)CO)C2=O (stereo not given)	none
O=C(NC1CC1)c1cccc(Nc2ccc(-c3ccc4c(c3)OCCO4)nn2)c1	Pyk2 oligo antag -3.35
CCN(c1ccccc1)S(=O)(=O)c1ccc(NCC2COc3ccccc3O2)nc1 (stereo not given)	Cav3 T inh -4.8, PostGolgi ctrl 55.6
COc1ccc2cc3cc(C(=O)NCCN4CCc5ccccc5C4)oc3nc2c1	PostGolgi ctrl 66
Cc1ccc2c(CC(=O)O)coc2c1C	none
Cc1ccccc1-n1c(Cn2c(=O)sc3ccccc32)nnc1SCC(=O)NCC1CCCO1 (stereo not given)	none (no result: Pyk2 oligo antag)
CC(C)c1cc(C(C)C)c(S(=O)(=O)N2c3ccccc3[C@]3(Br)C[C@H]4C(=O)N[C@@H](Cc5ccccc5)C(=O)N4[C@H]23)c(C(C)C)c1	none (no result: Pyk2 oligo antag, PostGolgi yeast, PostGolgi ctrl)
COc1ccc2cc3cc(C(=O)NCCN4CCN(Cc5ccccc5)CC4)oc3nc2c1	none
CN(C)c1nc(NCc2ccccc2)nc(N/N=C/c2ccc(Cl)cc2Cl)n1	none
COc1ccc(OC)c(N2Cc3ccccc3C2)c1	none (no result: PostGolgi yeast, PostGolgi ctrl)
Cc1ccc(OCC(O)CNC(=O)c2ccccc2C(=O)O)cc1 (stereo not given)	none
O=C(NCc1ccco1)C1CCN(c2nc3ccccc3n2Cc2ccc(F)cc2)CC1	Cav3 T inh -8.3 (no result: Pyk2 oligo antag)
CC1=C(SCCC#N)S/C(=C2\SC(C)=C(SCCC#N)S2)S1	none (no result: Cav3 T inh)
CCOC(=O)CSc1nnc(CNC(=O)Cc2ccccc2)n1C	none
CCOC(=O)n1c(=O)n(Cc2ccc(Cl)cc2Cl)c2ccccc21	PostGolgi ctrl 34 (no result: Cav3 T inh)
CCCc1cc(SCC(=O)Nc2c(C)n(C)n(-c3ccccc3)c2=O)n2c(nc3ccccc32)c1C#N	none (no result: Pyk2 oligo antag)
CC(C)(C)CC(=O)Nc1nnc(C(F)(F)F)s1	none (no result: PostGolgi yeast, PostGolgi ctrl)
COC(=O)c1cc(=O)n(Cc2cccs2)c(=NCc2cccs2)s1	PostGolgi ctrl 31.3
